# Source: PubChem BioAssay
# Shown are actives, neighbours in structure and some others; about 2.9% of the full set was active somewhere.
# MEKK2wt PB1 HTS = raises or lowers MEK5 binding to wildtype human MEKK2 PB1 domain. 290,000 tested, 1.1% active. binding response (% of control), % at 10 µM. Q9Y2U5. bead flow cytometry, Alexa488-MEK5 binding to MEKK2 WT; actives lie on both sides; in the data active means binding response below about 67% or above about 130%
# MEKK3 PB1 HTS = modulators (inhibitors or enhancers) of MEK5 binding to human MEKK3 PB1 domain. bead-based flow cytometry, Alexa488-MEK5 binding to MEKK3; actives lie on both sides; 0 = blocked by unlabeled MEK5, 100 = vehicle. AID 1529. 290,000 tested, 1.4% active. binding response (% of control), % at 10 µM. Q99759;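 active means binding response more than 3 SD above or below the average of its plate-row segment, actives on both sides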;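 further: Alexa488 bead fluorescence after subtracting the streptavidin-only scavenger bead signal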
# Target sequence (Q99759 whole entry, looked up, the tested form may be a part): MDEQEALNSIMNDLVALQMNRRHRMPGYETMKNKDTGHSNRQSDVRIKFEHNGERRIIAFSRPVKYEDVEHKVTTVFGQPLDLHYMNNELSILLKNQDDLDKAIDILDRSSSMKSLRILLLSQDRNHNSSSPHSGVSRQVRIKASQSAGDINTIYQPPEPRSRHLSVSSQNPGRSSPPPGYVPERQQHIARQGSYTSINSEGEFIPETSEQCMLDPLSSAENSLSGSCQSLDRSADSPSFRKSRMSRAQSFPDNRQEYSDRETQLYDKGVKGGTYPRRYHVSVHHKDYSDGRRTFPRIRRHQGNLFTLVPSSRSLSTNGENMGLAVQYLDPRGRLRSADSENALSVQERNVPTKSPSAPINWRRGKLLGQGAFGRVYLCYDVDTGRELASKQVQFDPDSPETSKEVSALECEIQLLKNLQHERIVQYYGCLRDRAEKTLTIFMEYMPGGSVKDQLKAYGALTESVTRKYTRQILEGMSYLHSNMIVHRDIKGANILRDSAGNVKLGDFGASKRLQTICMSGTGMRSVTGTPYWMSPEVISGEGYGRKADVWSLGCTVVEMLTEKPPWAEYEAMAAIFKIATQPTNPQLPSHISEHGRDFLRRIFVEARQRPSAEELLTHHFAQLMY
# CRFBP-R2 block = CRF-BP/CRF-R2 complex antagonism; HEK293 CRF-R2/CRF-BP, CRF-induced calcium fluorescence; inhibition, % at 11.8 µM; 350,000 tested, 0.59% active;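 active means inhibition of the ligand-induced calcium signal above about 50% at the single tested concentration, limit read from the data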
# ABCB6 inh 2 = inhibitors of human ABC transporter ABCB6; K562-ABCB6 porphyrin accumulation, flow cytometry, 1 h; active compounds read low; 360,000 tested, 0.19% active; fluorescence ratio to DMSO, % at 10 µM; AID 602162; Q9NP58;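 active means fluorescence ratio to DMSO below 75%, the collection mean minus 3 SD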;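 further: signal is porphyrin accumulated inside mitochondria; lower ratio means ABCB6 inhibition with less porphyrin fluorescence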
# MEKK2mut PB1 HTS = signal of MEK5 binding to mutant human MEKK2 PB1 domain | percent response, % at 10 µM | 290,000 tested, 0.35% active | bead flow cytometry, Alexa488-MEK5 binding to MEKK2 mutant; in the data active means percent response above about 24%, passing the limit was not always enough
# CRFBP-R2 agonist = CRF-BP/CRF-R2 complex agonism; 350,000 tested, 0.46% active; activation, % at 13.2 µM; HEK293 CRF-R2/CRF-BP, calcium dye fluorescence (FLIPR); percent of saturating CRF peptide response;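 active means activation of at least 50%, plus an integration ratio under a set limit after plate pattern correction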
# MEKK2wt confirm = raises or lowers MEK5 binding to wildtype human MEKK2, retest | binding response (% of control), % at 10 µM | AID 1892 | shares compounds with MEKK3 PB1 HTS | 5,900 tested, 2.4% active | bead flow cytometry, Alexa488-MEK5 binding to MEKK2 WT; actives lie on both sides; in the data active means binding response below about 16% or above about 210%; inactive means in between
# MEKK2mut confirm = signal of MEK5 binding to mutant human MEKK2, retest. 5,900 tested, 2% active. AID 1893. percent response, % at 10 µM. shares compounds with MEKK3 PB1 HTS. bead flow cytometry, Alexa488-MEK5 binding to MEKK2 mutant; in the data active means percent response mostly above about 71%, no sharp cut-off; inactive means mostly below about 38%;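 further: higher means compound restores mutant binding toward wildtype level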
# MEKK3 confirm = confirmation of inhibitors of MEK5 binding to human MEKK3. shares compounds with MEKK3 PB1 HTS. bead flow cytometry, Alexa488-MEK5 binding to MEKK3; active compounds read low. binding response (% of control), % at 10 µM. 5,900 tested, 1.8% active. AID 1894;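 active means binding response below 72% of control, or above a set upper limit, though filed actives all read lower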;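 further: lower values mean stronger disruption of MEK5 binding to MEKK3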
# Numbers stand for hits; . = inactive; / = no result shown; [ ] = another dose, or the depositor's remark.
SMILES,MEKK2wt PB1 HTS,MEKK3 PB1 HTS,CRFBP-R2 block,ABCB6 inh 2,MEKK2mut PB1 HTS,CRFBP-R2 agonist,MEKK2wt confirm,MEKK2mut confirm,MEKK3 confirm
COc1ccc(OC)c(C(O)C2CCCCN2)c1 (centres undefined),.,.,.,.,.,.,/,/,/
O=c1c2ccccc2nc(N2CCCC2)n1-c1ccc(Cl)cc1,.,.,63.7,.,.,.,/,/,/
CCN(CC)S(=O)(=O)c1ccc(NN=C(C#N)C#N)cc1,.,.,.,.,.,.,/,/,/
Cc1cccc(-n2c(-c3cccs3)nc3ccccc3c2=O)c1,.,130,.,.,.,.,.,.,.
COc1cccc(C2(O)CCN(Cc3ccncc3)CC2)c1,.,.,.,.,.,.,/,/,/
C/C(=N\NC(=O)c1ccccc1)c1c(O)n(Cc2ccccc2)c(=O)[nH]c1=O,.,.,.,.,.,.,/,/,/
O=S(=O)(c1ccc(Cl)cc1)N1CCCCC1c1cccnc1 (centres undefined),.,130,.,.,.,.,.,.,.
Cc1cc(C(=O)Nc2ccc3c(c2)OCCO3)nn1C(C)(C)C,.,.,81.8,.,.,.,/,/,/
CCN(C(C)=O)c1cccc(-c2ccnc3c(C#N)cnn23)c1,.,.,/,/,.,/,/,/,/
Cc1[nH]c2ccc(OC(F)(F)F)cc2c1CCNCc1cccc([N+](=O)[O-])c1,148.0,.,.,.,25.0,.,.,.,.
O=NN(CCF)C(=O)NC1CCC(=O)NC1=O (centres undefined),/,/,/,.,/,/,/,/,/
CC12CCC(=O)CC1CCC1C2C(=O)CC2(C)C1CCC2(C)O (centres undefined),/,/,.,.,/,.,/,/,/
CS(=O)(=O)c1ccc(C2=C(CNC(=O)c3cccnc3)[C@H]3CC[C@@H](C2)N3Cc2ccco2)cc1,/,/,.,.,/,.,/,/,/
CCN1C(=O)C(=C/C=C/c2ccco2)C(=O)N(CC)C1=S,59.0[inhibitor],.,.,.,.,50.0,.,.,.
CN[C@@H]1C[C@@H](c2ccc(Cl)c(Cl)c2)c2ccccc21,142.0,.,/,/,.,/,.,.,.
Cn1c(CN2CCN(C(=O)COc3ccccc3)CC2)nc2cc([N+](=O)[O-])ccc21,.,152.0,.,.,.,.,.,.,.
Fc1ccccc1CNCCc1c[nH]c2ccccc12,.,.,.,.,.,.,/,/,/
CC(=O)N1CC(=O)Nc2ccc(C)cc2C1c1ccccc1 (centres undefined),.,.,.,.,.,.,/,/,/
C=CCN1C(=O)NC(=O)/C(=C/c2cc3c4c(c2)CCCN4CCC3)C1=O,26[inhibitor],.,.,.,.,.,.,.,.
CN(C)c1ccc(/C=C/c2cc[n+](C)c3ccccc23)cc1,/,70.0[inhibitor],.,.,.,.,.,.,.
Cc1cc(C=C(C#N)C#N)ccc1N1CCCC1,63[inhibitor],.,.,.,.,76,.,.,.
COc1cc2c(c(OC)c1OC)-c1ccc(SC)c(=O)cc1C(N)CC2 (centres undefined),/,/,.,.,/,.,/,/,/
COc1nc2ccccc2c(=O)n1-c1ccc(Cl)cc1,.,.,.,.,.,.,/,/,/
c1ccc2nc(OCCN3CC3)ccc2c1,181.0,.,.,/,32.0,.,.,.,.
COC(=O)C1=COC(C)C2CN3CCc4c([nH]c5cc(OC)ccc45)C3CC12 (centres undefined),/,/,/,.,/,/,/,/,/
